Assay outcomes deposited in PubChem BioAssay by National Center for Advancing Translational Sciences (NCATS).
Pf growth 96h: P. falciparum growth inhibition at 96 hour, primary screen for plastid delayed-death inhibitors; P. falciparum luciferase reporter growth, 96 h; Potency, µM (top dose mostly 28.7 µM), most hits filed as inhibitors; hit rate 6.9% among 320,000
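P. falciparum expressing integrated firefly luciferase, in erythrocytes at 2% hematocrit, 0.05% parasitemia, incubated with compounds 96 h at 37 C, 5% CO2. Growth inhibition read as loss of luminescence; two-generation exposure targets delayed-death apicoplast inhibitors.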
Pf growth 48h: inhibits P. falciparum growth in the first generation, 48 h; P. falciparum luciferase growth in erythrocytes, 48 h; Potency, µM (series often up to 28.7 µM), most hits filed as inhibitors; hit rate 5.9% among 310,000
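In quantitative HTS format, infected erythrocytes bearing luciferase-reporter parasites were treated for a single generation at 37 C. Luminescence after adding detection reagent served as the growth measure.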
SARS PLpro yeast: blocks SARS-CoV papain-like protease in a yeast assay; AID 485353; hit rate 0.19% among 330,000; Potency, µM (highest dose often 32.9 µM), hits mostly activators; S. cerevisiae expressing SARS-CoV PLpro, growth rescue; calls by dose curve; also: nearly all actives have a fitted effect of over 55% in size
Cycloheximide cs: counter-screen hit for Shiga toxin inhibitors, cycloheximide | cell reporter, cycloheximide protein synthesis inhibition counterscreen | max response, % | hit rate 12% among 300,000 | AID 2314; in the data active = max response mostly above about 13%, no sharp cut-off; inactive = mostly below about 14%; also: read at 38.3 µM for the half of the compounds with a filed dose
NS1 function inh: blocks influenza NS1 protein function; hit rate 0.4% among 270,000; Potency, µM (top dose mostly 46.1 µM); calls by dose curve; also: actives are rising curves; nearly all actives have a fitted effect of over 50% in size
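A cell-based growth assay was used: compounds that relieve NS1-induced slow growth of budding yeast raise OD600. Assay medium was yeast nitrogen base with ammonium sulphate and -URA supplement, pH 6.0, with 2% galactose.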
Shiga toxin inh: blocks Shiga toxin action in Vero cells | Vero cells, Shiga toxin protein synthesis inhibition reporter | inhibition, % at 38.7 µM | hit rate 9.2% among 290,000 | AID 2315; in the data active = inhibition mostly above about 28%, no sharp cut-off; inactive = mostly below about 43%
Each line names hits and unclear results; the compound was inactive in the other large screens. A selection: hits, their analogues and other compounds. The true share with any hit is near 21%. Unless noted, calls follow the shape of the dose curve; as a rule, active = well fitted inhibition curve with a large enough effect; inconclusive = small, poorly fitted or top-dose-only effect, or another doubt; inactive = no such curve, though single readings can be large or run the other way.

c1ccc(C(CCN2CC3CCC(CC3)C2)c2ccccc2)cc1	none (no result: Pf growth 96h, Pf growth 48h, SARS PLpro yeast, Cycloheximide cs, Shiga toxin inh)
CN(C(=O)COc1cccc(C#N)c1)C1CCS(=O)(=O)C1 (stereo not drawn)	none (no result: Cycloheximide cs, NS1 function inh, Shiga toxin inh)
O=C(Nc1ccc(N2CCOCC2)cc1)c1cn2ccccc2n1	Cycloheximide cs 47.4, Shiga toxin inh 55.5
CN(C)C1=NC[C@H](Cc2ccccc2)N1CCCC1CCCC1	Pf growth 96h inconclusive, Pf growth 48h 9.3µM (no result: Cycloheximide cs, NS1 function inh, Shiga toxin inh)
CCS(=O)(=O)c1ccc(O)c(NC(=O)NC2CCCCC2)c1	Cycloheximide cs 12.3
COc1ccc(NC(=O)NC2CCCCCCC2)cc1	Cycloheximide cs 45, Shiga toxin inh 61
Cc1cc(C)c(Cn2c(=O)n(CCCC(=O)NCc3ccco3)c(=O)c3ccccc32)c(C)c1	none (no result: Pf growth 96h, Pf growth 48h, SARS PLpro yeast, Cycloheximide cs, Shiga toxin inh)
Cc1cc2ncc(-c3ccc(Cl)cc3)c(N)n2n1	Cycloheximide cs 43.5, Shiga toxin inh 63.6
O=C(CN1C(=O)c2ccccc2C1=O)NN1C(=O)c2ccccc2C1=O	none
Cc1sc2ncnc(N/N=C/c3cccc(O)c3)c2c1C	Cycloheximide cs 42.3, Shiga toxin inh 29.4
O=c1c2ccccc2nnn1Cc1ccccc1	none
Cc1cccc(NS(=O)(=O)c2ccc(C(=O)N3CCN(c4ccccc4O)CC3)cc2)c1C	Pf growth 96h inconclusive, Pf growth 48h inconclusive
CCC(C)C(NC(=O)CCC(=O)OCC(=O)[C@@]1(O)CCC2[C@@H]3CCC4=CC(=O)C=C[C@]4(C)C3[C@@H](O)C[C@@]21C)C(=O)O (stereo partly drawn)	Pf growth 96h inconclusive, Pf growth 48h 3.7µM
CC(=O)NCCc1ccc(S(=O)(=O)N2CCN(c3nc(-c4ccccc4)c(C)s3)CC2)cc1	Pf growth 96h 4.1µM, Pf growth 48h 3.7µM
O=C(Nc1ccc([N+](=O)[O-])cc1)Nc1ccc(OC(F)F)c(Cl)c1	Pf growth 48h 1.85µM
COc1ccc(CCNC(=O)Nc2ccc(F)cc2F)cc1OC	none
CC(C)n1cc(CN2CCC(n3nccc3NC(=O)C3CCCC3)CC2)cn1	none
COC(=O)/C(C#N)=C\c1c(OC)[nH]c2ccccc12	none
CCc1cc(C(=O)c2ccc(OC)cc2)c(N)s1	none
CS(=O)(=O)c1cnc(-c2ccccc2)nc1Sc1ccc(F)cc1	none (no result: Pf growth 48h)
O=C(Cn1nnc(-c2ccccc2)n1)N/N=C/c1cc([N+](=O)[O-])ccc1O	Pf growth 96h 10.4µM, SARS PLpro yeast inconclusive
CC(=O)c1ccc(NC(=S)Nc2cccc(S(=O)(=O)Nc3c(C)n(C)n(-c4ccccc4)c3=O)c2)cc1	none (no result: NS1 function inh)
C/C(=N\NC(=O)c1ccc(CN2CCOCC2)cc1)c1cccc([N+](=O)[O-])c1	Pf growth 96h inconclusive
CC(Sc1nncs1)C(=O)Nc1ccc2c(c1)OCO2 (stereo not drawn)	Cycloheximide cs 10.5
COc1ccc(NC(=O)c2ccc(N3CCOCC3)nc2)cc1	Pf growth 96h inconclusive, SARS PLpro yeast inconclusive
Cc1c(NC(=O)c2cccc(S(=O)(=O)N3CCOCC3)c2)c(=O)n(-c2ccccc2)n1C	Pf growth 96h 8.28µM
N/C(=N\OC(=O)Cc1ccc(-c2ccccc2)cc1)c1cccnc1	none
O=C(N/N=C/c1ccc(OC(=O)c2ccco2)cc1)c1ccccn1	Pf growth 96h inconclusive, Cycloheximide cs 27, Shiga toxin inh 39
COC(=O)c1cc(Nc2cc(C)c3ccc(O)cc3n2)cc(C(=O)OC)c1	Pf growth 96h inconclusive, Pf growth 48h inconclusive
Cc1cc(NC(=O)c2ccccc2F)n(-c2nc3ccccc3[nH]2)n1	none
C=CCOc1c(Br)cc(CNn2nnnc2N)cc1OC	none
Cc1ccc(/C=C/S(=O)(=O)NCC(=O)OCC(=O)Nc2ccc(C(=O)N(C)C)cc2)cc1	Pf growth 96h inconclusive (no result: Cycloheximide cs, NS1 function inh, Shiga toxin inh)
CN(C)c1ccc(C(CNS(=O)(=O)c2ccc([N+](=O)[O-])cc2)N2CCCC2)cc1 (stereo not drawn)	Pf growth 96h inconclusive (no result: Cycloheximide cs, NS1 function inh, Shiga toxin inh)
Cc1cc(C)c2c(CC(=O)Nc3nccs3)coc2c1	Pf growth 96h inconclusive, Cycloheximide cs 20.1
O=C(Nc1ccc(N2CCN(C(=O)c3ccco3)CC2)cc1)c1cccc(F)c1	Pf growth 96h inconclusive, Pf growth 48h inconclusive, Cycloheximide cs 22
Cc1oc2nc(SCCCC(=O)NCCO)nc(N)c2c1C	none
CC(C)n1nnc(-c2ccc(OCc3ccccc3F)cc2)n1	Pf growth 96h 8.3µM, Cycloheximide cs 26 (no result: Shiga toxin inh)
COC(=O)C1=C[C@@H](C(=O)OC)C2C3=C(C(=O)[C@@]2(CC(C)C)NC(=O)c2ccccc2)[C@H](C)n2c(=O)n(C)c(=O)n2[C@@H]3C1 (stereo partly drawn)	none (no result: Pf growth 96h, Pf growth 48h, SARS PLpro yeast, NS1 function inh)
CCOc1ccc(N2C(=O)CC(NC3CCN(C(=O)c4ccc(F)cc4)CC3)C2=O)cc1 (stereo not drawn)	none
O=C1NCCN/C1=C\C(=O)c1ccc(Cl)cc1	Cycloheximide cs 55, Shiga toxin inh 67
CCC(=O)Nc1ccc(NC(=O)c2ccccc2Cl)nc1	Pf growth 96h inconclusive, Cycloheximide cs 21.3
C=CCc1ccc(OC)c(OC)c1	none
COC(=O)c1cn(NC(=O)C2CCCO2)c(=O)c2ccccc12 (stereo not drawn)	Pf growth 96h 12µM, NS1 function inh inconclusive
COc1cc(C(=O)O)cc(OC)c1OCc1cc(C(=O)O)oc1C	none
O=C1CSC(=S)N1/N=C/c1c(F)cccc1F	none
COc1cc(OC)cc(C(=O)Nc2ccc(-c3nc4ccccc4o3)cc2)c1	Pf growth 48h inconclusive, Shiga toxin inh 48 (no result: Pf growth 96h)
Cc1ccc(NC(=O)CSc2nnc(COc3ccc(C#N)cc3)n2-c2ccccc2)cc1C	Pf growth 96h 10.4µM, Pf growth 48h inconclusive
CCc1ccc(NC(=S)Nc2ccc3[nH]c(=O)[nH]c3c2)cc1	none
Cc1ccc(NC(=O)c2cccc3ccccc23)cc1	Cycloheximide cs 32.5, Shiga toxin inh 172.8
COc1cc(OC)c2c(=O)cc(-c3ccccc3)oc2c1	Cycloheximide cs 38, Shiga toxin inh 109
C/C(=N\Nc1nccnc1Cl)c1ccc(Cl)c(Cl)c1	Cycloheximide cs 29 (no result: Shiga toxin inh)
Cc1cc(C(=O)N/N=C/c2cccs2)no1	Cycloheximide cs 40, Shiga toxin inh 58
COc1cccc2c(Nc3ccccc3C)cc(C)nc12	Pf growth 48h inconclusive
CC[n+]1ccccc1/C=C/c1ccc(N(C)C)cc1	Pf growth 48h 2.9µM (no result: NS1 function inh)
Cc1ccc(OCC(=O)NC(=S)Nc2cccc(C)n2)cc1	none
Cc1ncc(CN2CCC(CO)(CCc3ccccc3)CC2)s1	Pf growth 96h inconclusive, Pf growth 48h inconclusive
O=C(Cc1ccon1)c1ccc(O)cc1O	NS1 function inh inconclusive
CC(Oc1ccc(Br)cc1Cl)C(=O)Nc1ccncc1 (stereo not drawn)	Pf growth 48h inconclusive (no result: Shiga toxin inh)
CCc1ccccc1NC(=O)CN(C)C(=O)COC(=O)c1c(Cl)cccc1Cl	Pf growth 96h inconclusive, Pf growth 48h inconclusive (no result: Cycloheximide cs, NS1 function inh, Shiga toxin inh)
CN1CCc2cc(Cl)c(O)cc2[C@H]2c3ccccc3CC[C@@H]21	Pf growth 96h 9.53µM, Pf growth 48h 12µM (no result: SARS PLpro yeast, Cycloheximide cs, NS1 function inh, Shiga toxin inh)
CCOc1ccc(S(=O)(=O)N2CCN(c3ccccc3F)CC2)c2cccnc12	Pf growth 48h inconclusive
COc1ccc(CNC(=O)c2ccc(Br)cc2)cc1	Cycloheximide cs 12.8
Cc1ccc(/C=N/NC(=S)N2CCOCC2)cc1	Pf growth 96h inconclusive, Pf growth 48h 2.3µM, Cycloheximide cs 57, Shiga toxin inh 83
